# Results reported in ChEMBL document CHEMBL3988442, “University of Dundee, Small-Polar-MMV Screening Library” (2021).
# What was measured:
# [1] = target: T1, Aspartate--tRNA(Asp/Asn) ligase (Mycobacterium tuberculosis (strain ATCC 25618 / H37Rv)) (UniProt P9WFW3); experiment: Assay for Asp RNA synthetase-1 from Mycobacterium tuberculosis; type: functional; parameters: scale not given: direction of the effect not stated beside the values; conditions: 30 µM; further: in the data most compounds retested in dose-response had high values
# T1 sequence (whole entry): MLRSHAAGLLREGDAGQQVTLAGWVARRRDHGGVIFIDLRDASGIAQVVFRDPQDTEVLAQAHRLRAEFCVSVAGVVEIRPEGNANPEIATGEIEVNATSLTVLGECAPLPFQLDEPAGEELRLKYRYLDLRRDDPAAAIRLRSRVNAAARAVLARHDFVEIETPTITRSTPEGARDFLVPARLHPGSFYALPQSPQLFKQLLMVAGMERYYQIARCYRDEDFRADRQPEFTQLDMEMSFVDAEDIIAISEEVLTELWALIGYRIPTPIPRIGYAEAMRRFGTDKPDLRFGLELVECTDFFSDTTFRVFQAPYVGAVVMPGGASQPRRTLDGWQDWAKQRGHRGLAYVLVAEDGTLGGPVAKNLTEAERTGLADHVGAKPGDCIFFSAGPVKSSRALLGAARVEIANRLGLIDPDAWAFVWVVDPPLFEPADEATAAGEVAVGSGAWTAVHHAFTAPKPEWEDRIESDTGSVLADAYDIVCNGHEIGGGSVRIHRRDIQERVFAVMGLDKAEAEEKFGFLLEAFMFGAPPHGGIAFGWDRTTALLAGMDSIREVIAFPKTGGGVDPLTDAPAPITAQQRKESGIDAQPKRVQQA
# [2] = target: Shiga toxin 2 (Escherichia coli O157:H7) (UniProt P09385+P09386); experiment: E. coli 0.157:H7 Shiga Toxin SOP - stx2 screening assay; type: functional; parameters: scale not given: direction of the effect not stated beside the values; conditions: 30 µM
SMILES,Percent Effect [1],Percent Effect [2]
COc1ccc(C)cc1CN1CCCC1c1noc(C2CC2)n1 (centres undefined),-4.34%,-3.88%
CCc1nnsc1C(=O)N1CCOC(c2nc(C)n[nH]2)C1 (centres undefined),-2.08%,-18.3%
O=C(c1cccc2c1OCCO2)N1CCCC(n2ccnc2)C1 (centres undefined),-1.01%,21.1%
CCc1ncc2c(n1)CN(Cc1nc(-c3ccsc3)no1)CC2,-0.759%,13.8%
COc1ccccc1CC(=O)N1CCCC(n2nc(C)cc2C)C1 (centres undefined),-1.4%,10.9%
CC(O)CC(C)(C)CNC(=O)NCc1cccc(-n2cncn2)c1 (centres undefined),-1.59%,7%
CN(C)C[C@H]1OC[C@@H]2CCN(C(=O)c3ccco3)C[C@@H]21,-2.13%,-9.03%
Cc1cncc(C(=O)N2CCCCC2c2nc(C)cs2)c1 (centres undefined),-9.59%,-42.4%
Cc1nn(C)c(Cl)c1C1CCCN1C(=O)c1cc(Cl)c[nH]1 (centres undefined),1.85%,16.5%
Cc1ncsc1CN1C[C@@H](OCC2CC2)[C@H]2OCCC[C@H]21,-6.67%,4.7%
COc1cc(CN2CC[C@@]3(CCCO3)[C@@H](O)C2)ccc1F,4.99%,3%
CN1CCC/C1=N\S(=O)(=O)c1ccc(NC(=O)CCc2cccs2)cc1,1.3%,-144%
c1ccc(-n2cc(CN3CCCC(Cn4cncn4)C3)nn2)cc1 (centres undefined),-9.82%,-48.9%
O=C(NC1CC1)[C@H]1CC[C@@H]2[C@@H](CCN2c2ncc(F)cn2)O1,-4.13%,-23%
CCn1cc(CN2CCCC(CO)(CCc3ccccc3)C2)c(C)n1 (centres undefined),0.494%,-5.78%
CC(NC(=O)NCC1(N2CCCCC2)CCCCC1)c1nncn1C (centres undefined),-4.55%,27.5%
O=C(C1=CCCC1)N1CCO[C@H]2[C@@H](OCC3CC3)CC[C@@H]21,2.53%,-28.7%
